The target of assay [1] is Arylsulfatase A (Homo sapiens) (UniProt P15289). The assay is described as follows: qHTS screen for enhancers of Arylsulfatase A (ASA1): LOPAC Validation Assay (AID 720538). The procedure, abridged: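 Enhancer assay in patient-derived MLD fibroblasts carrying ASA-I179S: 48 h compound exposure at 37 C, then 14 h room-temperature pNCS turnover (0.5 mM final) in lysis buffer. Read by fluorescence at 525/598 nm after NaOH stop.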

The nature of assay [2]: qHTS for compounds that reverse cellular toxicity of Amyloid beta (A-beta) peptide in yeast: LOPAC Validation Assay (AID 720559).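 Also: plate controls were DMSO for no effect and equimolar ferric chloride plus clioquinol rescue for full effect.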 The procedure, abridged: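 Rescue of A-beta toxicity was scored as yeast growth by 600 nm absorbance after 48 hr at 30 C with compound. Normalization used DMSO (negative) and equimolar ferric chloride plus clioquinol (positive).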
Assay [3] deals with T1, Hexokinase-4 (Homo sapiens) + Glucokinase regulatory protein (Homo sapiens) (UniProt P35557+Q14397). The assay is described as follows: qHTS assay for inhibitors of recombinant human GCK-GKRP interaction: Diaphorase-coupled assay (AID 743205). The method, boiled down: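 A kinetic fluorescence read (Ex 525/Em 590 nm, every minute for 30 minutes) tracked resorufin from a G6PDH-diaphorase coupled GCK reaction. It contained 10 nM GST-GCK, 10 nM FLAG-GKRP, 5 mM glucose, 0.4 mM ATP in Hepes pH 7.6. Normalized to with/without-enzyme DMSO controls.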

Assay [4] addresses T1, Hexokinase-4 (Homo sapiens) + Glucokinase regulatory protein (Homo sapiens). The assay is described as follows: qHTS assay for inhibitors of recombinant human GCK-GKRP interaction: ADP-Glo assay (AID 743206).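 Also: plate controls were DMSO plus enzyme for no effect and no enzyme for full effect.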 The method, boiled down: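 GST-GCK and FLAG-GKRP (15 nM each in the dispensed mix, with 2 uM S6P) react with 0.4 mM ATP and 5 mM glucose (final) in Hepes pH 7.6 for 60 min at room temperature. ADP is measured by ADP-Glo luminescence.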

Assay [5] in a line: qHTS Assay for Identifying Gametocytocidal Compounds (AID 743244).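 Also: % is scaled to controls: 0 for no effect and ±100 for the full control effect; actives lower the fluorescent signal which means gametocytes are killed.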 Conditions: P. falciparum 3D7 stage III-V gametocytes, alamarBlue, 72 h; max response: active compounds read low. The procedure, abridged:
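Compounds are pinned into medium, gametocytes (stage III–V, 3D7, 20,000 cells/well) added, and plates held 72 h at 37 °C in 5% CO2. AlamarBlue follows for 24 h before fluorescence reading.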

Assay [6] in a line: qHTS for Activators of Parkin Expression: LOPAC Validation Assay (FLuc Reporter) (AID 720573; also: potency is read from the fitted curve at half-maximal effect). The method, boiled down:
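FLuc signal from Parkin-promoter coincidence reporter neuronal cells, normalized to DMSO and positive control (100%). Cells (1,500/well) pre-incubated 24 h, then exposed to LOPAC compounds in 7-point dose response for 24 h at 37 C, 5% CO2.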

For assay [7], the target named is T1, Hexokinase-4 (Homo sapiens) + Glucokinase regulatory protein (Homo sapiens). In words: qHTS assay for inhibitors of recombinant human GCK-GKRP interaction: HTRF assay (AID 743207).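 Also: 0% = DMSO with GCK present and -100% = DMSO wells lacking GCK.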 The procedure, abridged:
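After 60 min equilibration at room temperature with anti-FLAG XL665 and anti-GST antibodies, FRET ratio (665/615 nm, excitation 320 nm) was read. Proteins: GST-GCK and FLAG-GKRP, each 5 nM, plus 2 uM S6P, pH 7.1 buffer; GCK-free wells define minimum signal.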

A short description of assay [8]: qHTS assay for small molecule agonists of the antioxidant response element (ARE) signaling pathway measured by Nrf2-dependant transcriptional activity (AID 720636; active = well fitted curve in the direction sought with a large enough effect in the repeat runs; an effect the other way counts as inactive or inconclusive; also: % of control where 0% means no effect). The method, boiled down:
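ARE-luc HepG2 cells carrying an Nrf2-responsive luciferase reporter, in medium with 1% dialyzed FBS, exposed to compound for 16 hr at 37 C, 5% CO2. Luminescence read 30 min after ONE-Glo addition.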

Assay [9] can be described thus: qHTS assay for small molecule agonists of the antioxidant response element (ARE) signaling pathway measured by Nrf2-dependant transcriptional activity - cell viability counter screen (AID 720653; active = well fitted curve in the direction sought with a large enough effect in the repeat runs; an effect the other way counts as inactive or inconclusive; also: % is scaled to controls: 0 for no effect and ±100 for the full control effect). The note with it: ARE-bla HepG2 viability, CellTiter-Glo ATP luminescence, 16 h; active compounds read low. The method, boiled down: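 ARE-bla HepG2 cells (2,000/well) rested 5 hrs at 37C/5% CO2, then exposed to compounds in DMSO for 16 hrs. Viability was read in the same wells as intracellular ATP by luminescence, 30 min at room temperature after reagent addition.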

Assay [10] in a line: qHTS assay for cell viability of HEK293 cells (AID 743288). Also: % is scaled to controls: 0 for no effect and ±100 for the full control effect; nearly all actives have a fitted effect of over 50% in size. Conditions: ATP luminescence (CellTiter-Glo), 18 h; max response: active compounds read low. The procedure, abridged:
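Total intracellular ATP, measured with a luciferase-coupled reagent, indicates the number of viable HEK293 cells. Exposure to test chemicals lasts 18 h at 37 C in 1,536-well format at 2,000 cells/well.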

Assay [11] can be described thus: qHTS assay for cell viability of the p53RE-bla HCT-116 cell line (AID 743292). Also: potency is read from the fitted curve at half-maximal effect; nearly all actives have a fitted effect of over 55% in size. The procedure, abridged: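 CellSensor p53RE-bla HCT-116 cells (4,000/well) pre-incubated 5 h at 37 C, then exposed to compounds in DMSO for 16 h at 37 C. Viability read as ATP content by CellTiter-Glo luminescence after 30 min at room temperature.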
Assay [12] in a line: qHTS for Activators of Parkin Expression: LOPAC Validation Assay (NLuc Reporter) (AID 720572;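 also: 0% = DMSO and 100% = positive control compound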). The method, boiled down: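 Neuronal line stably carrying a FLuc/NLuc coincidence reporter under the Parkin promoter, seeded 24 h, then dosed in 7-point series for 24 h at 37 C. NLuc luminescence read after FLuc; normalized to DMSO and positive control (100%).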

SMILES strings stand for the structures. A number with no mark means an inactive call. Results filed as inconclusive are left out. Activity calls are given as the source filed them. Unless noted, calls follow the shape of the dose curve; as a rule, active = well fitted curve in the direction sought with a large enough effect; inconclusive = small, poorly fitted or top-dose-only effect, or another doubt; inactive = no such curve, though single readings can be large; an effect the other way counts as inactive or inconclusive.

Sequence of Arylsulfatase A (Homo sapiens) (P15289 whole entry, looked up): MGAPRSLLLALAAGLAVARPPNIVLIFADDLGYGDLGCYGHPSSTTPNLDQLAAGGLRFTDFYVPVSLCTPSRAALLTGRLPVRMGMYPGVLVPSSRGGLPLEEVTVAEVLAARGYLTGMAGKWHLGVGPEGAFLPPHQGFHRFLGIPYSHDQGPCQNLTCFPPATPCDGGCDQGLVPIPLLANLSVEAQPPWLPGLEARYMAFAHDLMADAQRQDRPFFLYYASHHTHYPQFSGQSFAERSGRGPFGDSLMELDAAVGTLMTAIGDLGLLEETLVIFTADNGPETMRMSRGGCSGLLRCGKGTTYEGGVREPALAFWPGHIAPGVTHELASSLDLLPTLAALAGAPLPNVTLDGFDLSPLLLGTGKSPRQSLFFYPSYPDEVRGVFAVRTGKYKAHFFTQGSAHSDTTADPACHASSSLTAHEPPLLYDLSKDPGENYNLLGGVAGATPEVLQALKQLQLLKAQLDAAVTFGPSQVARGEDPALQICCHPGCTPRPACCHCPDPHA
T1 sequence (P35557 whole entry, looked up): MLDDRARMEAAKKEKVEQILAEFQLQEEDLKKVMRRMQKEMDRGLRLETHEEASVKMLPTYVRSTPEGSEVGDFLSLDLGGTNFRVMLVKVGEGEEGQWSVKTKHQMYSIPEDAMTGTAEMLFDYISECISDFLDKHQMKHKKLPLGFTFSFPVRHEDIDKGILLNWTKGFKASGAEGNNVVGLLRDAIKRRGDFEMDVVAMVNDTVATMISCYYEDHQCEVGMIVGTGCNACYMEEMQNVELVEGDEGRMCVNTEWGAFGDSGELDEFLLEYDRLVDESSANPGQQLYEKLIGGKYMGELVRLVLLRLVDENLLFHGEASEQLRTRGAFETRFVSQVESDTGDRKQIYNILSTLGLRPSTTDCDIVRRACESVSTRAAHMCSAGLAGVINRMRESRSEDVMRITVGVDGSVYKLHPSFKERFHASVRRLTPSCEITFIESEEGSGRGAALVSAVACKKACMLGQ
T1 sequence (Q14397 whole entry, looked up): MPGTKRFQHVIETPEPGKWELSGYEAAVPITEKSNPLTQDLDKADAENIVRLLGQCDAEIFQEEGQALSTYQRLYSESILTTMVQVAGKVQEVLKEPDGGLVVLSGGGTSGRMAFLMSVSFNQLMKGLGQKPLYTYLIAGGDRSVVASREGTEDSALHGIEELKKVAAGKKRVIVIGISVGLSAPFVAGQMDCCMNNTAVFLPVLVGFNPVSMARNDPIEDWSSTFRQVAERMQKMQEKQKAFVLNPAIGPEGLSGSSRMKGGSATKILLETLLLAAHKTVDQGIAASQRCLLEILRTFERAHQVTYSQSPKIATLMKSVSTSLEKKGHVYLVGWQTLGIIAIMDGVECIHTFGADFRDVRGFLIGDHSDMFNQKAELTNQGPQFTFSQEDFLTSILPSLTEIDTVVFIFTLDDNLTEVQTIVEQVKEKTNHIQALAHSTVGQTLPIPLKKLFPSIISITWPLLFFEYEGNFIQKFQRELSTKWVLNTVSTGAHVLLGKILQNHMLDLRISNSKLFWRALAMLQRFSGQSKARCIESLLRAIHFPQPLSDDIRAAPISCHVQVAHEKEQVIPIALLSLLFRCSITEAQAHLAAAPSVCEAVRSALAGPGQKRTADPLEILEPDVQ

As to `CC1CNCCN1S(=O)(=O)c1cccc2cnccc12` (stereo unspecified), the Potency result in assay [1], in [3] and in assay [4] was “inactive” throughout. Also, the outcome in assay [2] was inactive. Also, the max response in assay [5] is 22.5%.
Turning to `CCCC[C@@]1(C2CCCC2)Cc2cc(OCC(=O)O)c(Cl)c(Cl)c2C1=O`, the Potency result in [1], in assay [6], in assay [3], in assay [4] and in [7] was “inactive” throughout. Further, the call in assay [2] was inactive. Further, the max response in assay [5] is 8.17%.
For the molecule `Oc1cc2c(cc1O)C(c1ccccc1)CNCC2` (stereo unspecified), the Potency entry in assay [1], in assay [6], in [3], in assay [4] and in [7] was “inactive” throughout. The molecule was called inactive in [2]. For the same molecule, the max response in assay [5] is 20.1%.
Consider `COC1(C2=NCCN2)COc2ccccc2O1` (stereo unspecified), for which the Potency entry in [1], in [6], in assay [3], in assay [4] and in assay [7] was “inactive” each time. Moreover, in assay [2], the outcome was inactive. In addition, the max response in assay [5] is 25.5%.
On to `NCCCNCCCCNCCCN`, for which the Potency entry in [1], in assay [6], in assay [3], in assay [4] and in assay [7] was “inactive” in each case. Further, the molecule was called inactive in assay [2]. Also, the max response in assay [5] was 28.9%.
As for `CN1CCc2cc(Cl)c(O)cc2[C@@H](c2ccccc2)C1`, the Potency entry in [1], in assay [6], in assay [3], in assay [4] and in assay [7] was “inactive” in each case. Besides, the result in [2] was inactive. Besides, in assay [5], the max response is 34.1%.
With `C[N+](C)(C)CC=O`, the Potency entry in assay [1], in [6], in assay [3] and in assay [4] was “inactive” throughout. Also, in [2], the result was inactive. Also, the max response in assay [5] was 21.1%.
Consider `CC(C)Cn1c(=O)n(C)c(=O)c2[nH]cnc21`, for which the Potency entry in assay [1], in [6], in assay [3] and in assay [4] was “inactive” throughout. Besides, the call in [2] was inactive. For the same molecule, the max response in assay [5] is 4.24%.
For the molecule `CN(C)CCCc1cc(C(=O)Nc2ccc(-c3ccncc3)cc2)ccc1O`, the Potency result in assay [1], in assay [6], in [3], in assay [4] and in assay [7] was “inactive” each time. Further, the call in assay [2] was inactive.
`CCCc1c(-c2ccc(O)cc2)nn(-c2ccc(O)cc2)c1-c1ccc(O)cc1`: the Potency entry in assay [1], in assay [6], in assay [3], in [4] and in assay [7] was “inactive” in each case. Besides, the call in assay [2] and in assay [8] was inactive. The max response in assay [9] is -5.61%; in [10] it was -10.3%. Besides, in assay [11], the Potency is 70.8 µM (active).
For `Brc1c(Br)c(Br)c2[nH]cnc2c1Br`, the Potency entry in assay [1], in [6], in [3], in assay [4] and in assay [7] was “inactive” throughout. Further, in assay [2], the result was inactive. For the same molecule, the max response in [5] is 7.09%.
`O=[N+]([O-])c1cccc2c(Br)[nH]nc12`: the Potency result in assay [1], in assay [6], in assay [3], in assay [4] and in [7] was “inactive” in each case. Besides, the molecule was called inactive in assay [2]. Further, the max response in assay [5] is -25.7%.
As to `COc1cc(/C=C(\C#N)C(=O)Nc2nnc(C(F)(F)F)s2)ccc1OCc1ccc(C(F)(F)F)cc1C(F)(F)F`, the Potency result in assay [1], in assay [6], in assay [3], in [4] and in [7] was “inactive” in each case. Moreover, in assay [2], the molecule was called inactive. Besides, the max response in assay [5] was 5.8%.
On to `CCCCOC(=O)NS(=O)(=O)c1sc(CC(C)C)cc1-c1ccc(Cn2c(CC)nc3c(C)cc(C)nc32)cc1`, for which the Potency result in assay [1], in [6], in assay [3], in [4] and in assay [7] was “inactive” in each case. In assay [2], the molecule was classed as inactive.
With `CC(C)(CO)Cc1cc(C(C)(C)C)c(O)c(C(C)(C)C)c1`, the Potency entry in assay [1], in [6], in [3], in [4] and in [7] was “inactive” each time. Besides, the outcome in assay [2] was inactive. Besides, the max response in assay [5] was 9.64%.
In the case of `O=c1ccc2c(OCCCCc3ccccc3)c3ccoc3cc2o1`, the Potency entry in assay [1], in assay [6], in [3], in assay [4] and in [7] was “inactive” in each case. Moreover, in assay [2], the molecule was classed as inactive. Further, the max response in assay [5] was 10.3%.
Turning to `CCCOC(=O)c1c(-c2ccccc2)nc(CC)c(C(=O)SCC)c1CCC`, the Potency result in assay [1], in assay [6], in [3], in assay [4] and in assay [7] was “inactive” throughout. Further, the result in assay [2] was inactive. Besides, the max response in assay [5] is 9.8%.
Consider `Oc1ccc(/C=C/c2ccc(/C=C/c3ccc(O)cc3)c(Br)c2)cc1`, for which the Potency entry in assay [1], in assay [3], in assay [4] and in assay [7] was “inactive” each time. Also, the molecule was classed as inactive in assay [2].
With `N[C@@H](CS(=O)O)C(=O)O`, the Potency result in assay [1], in [6], in assay [3], in assay [4] and in assay [7] was “inactive” each time. The molecule was classed as inactive in [2]. Further, in assay [5], the max response was 27.3%.
In the case of `COc1cc(N)c(Cl)cc1C(=O)OCCN1CCCCC1`, the Potency entry in assay [1], in assay [12], in assay [3], in [4] and in assay [7] was “inactive” throughout. Further, in [2], the call was inactive. Further, in assay [5], the max response was 4.04%.
On to `O=c1cc(O)cc(/C=C/c2ccc(O)c(O)c2)o1`, for which the Potency result in assay [1], in assay [6], in [3], in assay [4] and in assay [7] was “inactive” throughout. For the same molecule, in [2], the molecule was classed as inactive.
In the case of `O=C(OCCN1CCOCC1)C1(c2ccccc2)CCCCC1`, the Potency result in assay [1], in assay [6], in assay [3], in [4] and in assay [7] was “inactive” throughout. Also, in [2], the result was inactive. Further, the max response in assay [5] was 16.2%.
As to `N[C@H](C(=O)O)c1cc(O)cc(O)c1`, the Potency entry in assay [1], in assay [6], in [3], in assay [4] and in [7] was “inactive” each time. For the same molecule, the outcome in [2] was inactive.
As for `Cn1c(=O)[nH]c2ncn(C)c2c1=O`, the Potency result in assay [1], in [6], in assay [3], in [4] and in [7] was “inactive” throughout. The result in [2] was inactive. The max response in assay [5] is 2.01%.
Regarding `Fc1ccc(CN(C2=NCCN2)c2c(Cl)cccc2Cl)cc1`, the Potency entry in assay [1], in assay [6], in [3], in assay [4] and in assay [7] was “inactive” each time. Besides, in assay [2], the outcome was inactive. The max response in [5] is -2.54%.
With `Clc1nccc2c1ccc1ccccc12`, the Potency result in assay [1], in [6], in assay [3] and in assay [4] was “inactive” throughout. Moreover, the molecule was classed as inactive in assay [2]. Besides, the max response in assay [5] is 7.1%.
Consider `O=c1[nH]c(=S)[nH]c(-c2ccccc2)c1Cc1c(O)ccc2ccccc12`, for which the Potency result in assay [1], in assay [6], in [3] and in assay [4] was “inactive” each time. Besides, the molecule was classed as inactive in assay [2].
As for `NC(=Nc1ccccc1)NC(=O)c1nc(Cl)c(N)nc1N`, the Potency entry in [1], in assay [3], in [4] and in assay [7] was “inactive” in each case. In [2], the outcome was inactive. Further, the Potency in [6] is 8.2 µM (active). In addition, in assay [5], the max response was 12.9%.

For the origin of these results see PubChem BioAssay (NCATS).
